According to PubChem BioAssay (Tox21):
Inconclusive results are not listed. Activity calls are given as the source filed them. Unless noted, calls follow the shape of the dose curve; as a rule, active = well fitted curve in the direction sought with a large enough effect in the repeat runs; inconclusive = weak or mixed curves; inactive = no such curve, though single readings can be large; an effect the other way counts as inactive or inconclusive.

Key:
[1] = qHTS assay to identify small molecule antagonists of the thyroid receptor (TR) signaling pathway - cell viability counter screen (AID 743064); also: nearly all actives have a fitted effect of over 50% in size
Procedure, shortened: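 In-well cytotoxicity read by CellTiter-Fluor (30 min, 37 C) following 23.5 h exposure of GH3 cells bearing a TRE-luciferase sensor. Compounds were added alongside 1 nM (final) T3 to drive TR transactivation.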

[2] = tested on: thyroid hormone receptor (rat, GH3 cells); experiment: qHTS assay to identify small molecule agonists of the thyroid receptor (TR) signaling pathway (AID 743066; calls by dose curve)
[3] = target: Estrogen receptor (Homo sapiens) (UniProt P03372); experiment: qHTS assay to identify small molecule antagonists of the estrogen receptor alpha (ER-alpha) signaling pathway (AID 743069; active = well fitted curve in the direction sought with a large enough effect in the signal ratio in the repeat runs, not every such curve was filed as active; the % refers to the signal ratio)
Estrogen receptor (Homo sapiens), sequence (P03372 whole entry, looked up): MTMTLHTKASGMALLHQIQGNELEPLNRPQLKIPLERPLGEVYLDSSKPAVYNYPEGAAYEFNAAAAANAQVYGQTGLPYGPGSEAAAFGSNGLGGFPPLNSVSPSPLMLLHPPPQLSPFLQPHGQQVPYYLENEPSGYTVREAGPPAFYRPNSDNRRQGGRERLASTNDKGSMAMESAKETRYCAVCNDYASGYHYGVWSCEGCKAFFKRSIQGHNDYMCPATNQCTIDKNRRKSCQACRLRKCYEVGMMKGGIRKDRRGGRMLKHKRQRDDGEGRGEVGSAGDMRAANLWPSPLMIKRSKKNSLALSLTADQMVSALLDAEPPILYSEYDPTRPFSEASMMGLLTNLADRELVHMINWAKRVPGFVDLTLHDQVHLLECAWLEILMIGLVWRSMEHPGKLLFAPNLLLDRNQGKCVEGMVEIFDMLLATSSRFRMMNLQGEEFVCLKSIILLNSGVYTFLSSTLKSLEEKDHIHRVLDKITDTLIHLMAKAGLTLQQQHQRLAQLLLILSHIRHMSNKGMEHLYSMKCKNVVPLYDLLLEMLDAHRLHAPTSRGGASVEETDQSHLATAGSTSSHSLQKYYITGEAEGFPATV
Procedure, shortened: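 Fluorescence intensity from a beta-lactamase FRET substrate served as the read-out. Cells: HEK293 with stably integrated ER-alpha-UAS-bla reporter. Agonist 17beta-estradiol was co-added with compounds; incubation 18 hr at 37C, substrate 2 hr at room temperature.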

[4] = target: Estrogen receptor (Homo sapiens) (UniProt P03372); experiment: qHTS assay to identify small molecule agonists of the estrogen receptor alpha (ER-alpha) signaling pathway (AID 743075; calls by dose curve)
[5] = target: Estrogen receptor (Homo sapiens) (UniProt P03372); experiment: qHTS assay to identify small molecule agonists of the estrogen receptor alpha (ER-alpha) signaling pathway using the BG1 cell line (AID 743079); conditions: BG1Luc4E2 cells, ERE-luciferase agonist, 22 h; activation: at 70.3 µM (top of the series) unless noted; also: nearly all actives have a fitted effect of over 20% in size
[6] = qHTS assay to identify small molecule antagonists of the estrogen receptor alpha (ER-alpha) signaling pathway using the BG1 cell line (AID 743080; calls by dose curve;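 also: BG1 cells stimulated with 17beta-estradiol alongside compound; nearly all actives have a fitted effect of over 25% in size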)
Procedure, shortened: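 Luminescence from a 4×ERE-luciferase reporter in BG1-Luc-4E2 cells served as read-out. Cells, pre-cultured 5 days in stripped-serum phenol-red-free medium, were exposed to compound with 17beta-estradiol co-stimulation for 21.5 h at 37 C.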

[7] = qHTS assay to identify small molecule antagonists of the estrogen receptor alpha (ER-alpha) signaling pathway using the BG1 cell line - cell viability counter screen (AID 743081);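 also: compound given together with 17beta-estradiol as the ER stimulus; nearly all actives have a fitted effect of over 45% in size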
Aromatase (Homo sapiens) = Aromatase (Homo sapiens) (UniProt P11511); experiment: qHTS assay to identify aromatase inhibitors (AID 743083); also: nearly all actives have a fitted effect of over 55% in size
Aromatase (Homo sapiens), sequence (P11511 whole entry, looked up): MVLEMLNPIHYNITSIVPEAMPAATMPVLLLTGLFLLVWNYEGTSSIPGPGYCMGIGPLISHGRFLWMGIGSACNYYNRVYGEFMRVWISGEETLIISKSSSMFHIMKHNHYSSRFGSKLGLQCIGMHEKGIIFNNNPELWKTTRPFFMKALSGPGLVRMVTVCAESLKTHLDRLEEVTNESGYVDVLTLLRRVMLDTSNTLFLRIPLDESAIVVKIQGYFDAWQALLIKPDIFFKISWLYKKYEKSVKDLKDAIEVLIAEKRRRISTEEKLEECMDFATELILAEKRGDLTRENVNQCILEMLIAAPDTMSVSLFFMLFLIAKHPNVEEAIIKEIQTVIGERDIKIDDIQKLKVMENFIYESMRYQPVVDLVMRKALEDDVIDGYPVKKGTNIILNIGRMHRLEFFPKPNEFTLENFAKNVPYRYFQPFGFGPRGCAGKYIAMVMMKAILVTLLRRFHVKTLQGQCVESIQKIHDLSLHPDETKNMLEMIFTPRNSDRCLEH

[8] = qHTS assay to identify aromatase inhibitors - cell viability counter screen (AID 743084);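 also: cells stimulated with testosterone during compound exposure; nearly all actives have a fitted effect of over 55% in size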
[9] = target: Aryl hydrocarbon receptor (Homo sapiens) (UniProt P35869); experiment: qHTS assay to identify small molecule that activate the aryl hydrocarbon receptor (AhR) signaling pathway (AID 743085);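 also: HG2L7.5c1 human HepG2 liver cells with stably integrated DRE-driven firefly reporter; nearly all actives have a fitted effect of over 15% in size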
Aryl hydrocarbon receptor (Homo sapiens), sequence (P35869 whole entry, looked up): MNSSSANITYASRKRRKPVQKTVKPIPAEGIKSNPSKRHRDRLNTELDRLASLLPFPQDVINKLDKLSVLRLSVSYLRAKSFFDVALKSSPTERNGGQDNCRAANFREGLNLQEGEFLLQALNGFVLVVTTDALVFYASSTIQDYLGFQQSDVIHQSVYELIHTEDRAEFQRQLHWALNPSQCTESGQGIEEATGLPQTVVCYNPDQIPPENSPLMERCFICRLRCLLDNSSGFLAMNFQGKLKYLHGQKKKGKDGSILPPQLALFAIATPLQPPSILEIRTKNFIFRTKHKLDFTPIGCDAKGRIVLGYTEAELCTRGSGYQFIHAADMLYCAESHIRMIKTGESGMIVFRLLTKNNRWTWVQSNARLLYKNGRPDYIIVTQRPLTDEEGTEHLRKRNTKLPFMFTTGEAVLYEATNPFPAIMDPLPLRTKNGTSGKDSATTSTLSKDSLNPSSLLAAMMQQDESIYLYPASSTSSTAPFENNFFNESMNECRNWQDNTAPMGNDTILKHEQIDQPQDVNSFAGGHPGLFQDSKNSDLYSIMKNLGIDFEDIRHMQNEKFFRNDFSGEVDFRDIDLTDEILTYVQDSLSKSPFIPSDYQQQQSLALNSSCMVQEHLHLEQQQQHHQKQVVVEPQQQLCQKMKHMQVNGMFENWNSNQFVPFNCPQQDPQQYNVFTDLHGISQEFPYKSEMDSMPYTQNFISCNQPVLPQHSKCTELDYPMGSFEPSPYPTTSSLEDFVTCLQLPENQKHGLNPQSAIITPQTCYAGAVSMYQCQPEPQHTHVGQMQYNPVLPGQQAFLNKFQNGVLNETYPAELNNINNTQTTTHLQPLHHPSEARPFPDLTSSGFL
Procedure, shortened: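 Luminescence (ONE-Glo) from a dioxin-responsive-element luciferase reporter in HG2L7.5c1 HepG2 cells after 24 hr compound exposure at 37C; viability measured by CellTiter-Fluor fluorescence beforehand.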

[10] = qHTS assay to identify small molecule that activate the aryl hydrocarbon receptor (AhR) signaling pathway - cell viability counter screen (AID 743086);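 also: HepG2 liver cells carrying the AhR DRE luciferase reporter; nearly all actives have a fitted effect of over 45% in size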
Procedure, shortened: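 Cytotoxicity counter screen: CellTiter-Fluor signal (30 min, 37 C) in 4000 HepG2 cells/well carrying the DRE-luciferase reporter, following 24 h compound exposure at 37 C.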

[11] = target: Peroxisome proliferator-activated receptor gamma (Homo sapiens) (UniProt P37231); experiment: qHTS assay to identify small molecule agonists of the peroxisome proliferator-activated receptor gamma (PPARg) signaling pathway (AID 743094; active = well fitted activation curve with a large enough effect in the signal ratio in the repeat runs, not every such curve was filed as active; the % refers to the signal ratio)
Peroxisome proliferator-activated receptor gamma (Homo sapiens), sequence (P37231 whole entry, looked up): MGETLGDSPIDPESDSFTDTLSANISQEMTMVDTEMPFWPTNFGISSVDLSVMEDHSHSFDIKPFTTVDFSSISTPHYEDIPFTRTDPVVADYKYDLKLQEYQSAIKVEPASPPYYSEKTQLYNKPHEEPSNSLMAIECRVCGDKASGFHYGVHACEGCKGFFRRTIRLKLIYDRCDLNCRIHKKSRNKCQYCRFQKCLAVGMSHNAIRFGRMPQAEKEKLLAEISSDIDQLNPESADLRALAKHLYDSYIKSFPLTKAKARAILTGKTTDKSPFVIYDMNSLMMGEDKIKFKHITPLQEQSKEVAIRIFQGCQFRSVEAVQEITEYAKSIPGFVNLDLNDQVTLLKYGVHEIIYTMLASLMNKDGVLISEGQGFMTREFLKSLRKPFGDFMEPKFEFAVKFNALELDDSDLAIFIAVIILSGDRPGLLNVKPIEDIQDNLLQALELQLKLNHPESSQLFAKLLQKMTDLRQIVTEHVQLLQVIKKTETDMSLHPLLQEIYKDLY
Procedure, shortened: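 Cells from the PPARg UAS-bla HEK293H line are plated and incubated 5 h at 37C. Compounds in DMSO are pinned in and left 17 h at 37C. LiveBLAzer B/G substrate is then added for 1 h at room temperature before fluorescence is measured.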

[12] = target: Peroxisome proliferator-activated receptor gamma (Homo sapiens) (UniProt P37231); experiment: qHTS assay to identify small molecule antagonists of the peroxisome proliferator-activated receptor gamma (PPARg) signaling pathway (AID 743191; calls by dose curve; also: nearly all actives have a fitted effect of over 30% in size)
Procedure, shortened: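 Beta-lactamase reporter under UAS control in HEK293H PPARg-bla cells; compound treatment 17 h at 37C. Read-out: fluorescence intensity after 1 h room-temperature incubation with LiveBLAzer B/G FRET substrate.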

[13] = qHTS assay for small molecule agonists of the antioxidant response element (ARE) signaling pathway - cell viability counter screen (AID 743203; calls by dose curve; also: nearly all actives have a fitted effect of over 55% in size)
Procedure, shortened: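 Cytotoxicity was tested in parallel with the ARE reporter screen. ARE-bla HepG2 cells were exposed to compounds for 16 hrs, and viability was taken from CellTiter-Glo luminescence.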

[14] = qHTS assay for small molecule activators of the heat shock response signaling pathway - cell viability counter screen (AID 743209); also: nearly all actives have a fitted effect of over 50% in size
Procedure, shortened: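 Cytotoxicity counter screen run in parallel with the HSE beta-lactamase reporter, using the same wells. HeLa HSE-bla cells received compound for 5 h at 37 C; ATP-based CellTiter-Glo luminescence was measured after 30 min at room temperature.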

[15] = qHTS assay to identify small molecule antagonists of the estrogen receptor alpha (ER-alpha) signaling pathway - cell viability counter screen (AID 743074; calls by dose curve; also: nearly all actives have a fitted effect of over 45% in size)
[16] = qHTS assay to identify small molecule antagonists of the peroxisome proliferator-activated receptor gamma (PPARg) signaling pathway - cell viability counter screen (AID 743194); conditions: Potency: co-treated with 50 nM rosiglitazone unless noted; also: nearly all actives have a fitted effect of over 55% in size
Procedure, shortened: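 Viability was measured as CellTiter-Glo luminescence in GeneBLAzer PPARg UAS-bla HEK293H cells. These cells had been exposed 17 h at 37 C to compounds together with rosiglitazone at 50 nM final, with the beta-lactamase readout taken in the same wells.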

[17] = qHTS assay for small molecule activators of the heat shock response signaling pathway (AID 743210; active = well fitted activation curve with a large enough effect in the signal ratio in the repeat runs, with a control signal flat, not every such curve was filed as active; the % refers to the signal ratio;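 also: HeLa cells with beta-lactamase reporter driven by heat shock elements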)
Procedure, shortened: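 Fluorescence from a cleaved B/G FRET substrate (2.5 h, room temp) reports HSE-driven beta-lactamase in HeLa cells treated 5 h at 37 C with DMSO-dissolved compounds.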

[18] = qHTS assay for small molecule agonists of the antioxidant response element (ARE) signaling pathway (AID 743202; active = well fitted activation curve with a large enough effect in the signal ratio in the repeat runs, not every such curve was filed as active; the % refers to the signal ratio)
Procedure, shortened: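 Beta-lactamase reporter activity, read as fluorescence intensity, reflects ARE/Nrf2 pathway induction in HepG2 cells after 16 h compound exposure at 37 C; substrate loading was 2 h at room temperature.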

[19] = qHTS assay to identify small molecule antagonists of the thyroid receptor (TR) signaling pathway (AID 743065); also: nearly all actives have a fitted effect of over 55% in size
Procedure, shortened: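 Antagonism measured as loss of luciferase signal in GH3 cells stably carrying a TRE-luciferase reporter, co-treated with compound and T3 (1 nM final) for 23.5 h at 37 C. Viability was read in the same well by CellTiter-Fluor.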

Measured: Potency

NC(N)=S
inactive: [1] | [2] | [3] | [4] | [5] | [6] | [7] | Aromatase (Homo sapiens) | [8] | [9] | [10] | [11] | [12] | [13] | [14]

Nc1cccc(N)n1
inactive: [1] | [2] | [3] | [15] | [4] | [5] | [6] | [7] | Aromatase (Homo sapiens) | [8] | [10] | [11] | [12] | [16] | [13] | [14] | [17]

CCCN(CCC)C(=O)SCC
inactive: [1] | [3] | [15] | [4] | [5] | [6] | [7] | Aromatase (Homo sapiens) | [8] | [9] | [10] | [11] | [12] | [18] | [13] | [14] | [17]

Cc1ncc(CO)c(CO)c1O
inactive: [1] | [15] | [7] | Aromatase (Homo sapiens) | [8] | [9] | [10] | [11] | [12] | [16] | [18] | [13] | [14] | [17]

O=Cc1ccc(CO)o1
inactive: [19] | [2] | [3] | [15] | [4] | [5] | [6] | [7] | Aromatase (Homo sapiens) | [8] | [9] | [10] | [11] | [12] | [16] | [18] | [13] | [14] | [17]

Cc1cc(C)c(O)c(C)c1
inactive: [1] | [2] | [3] | [15] | [4] | [5] | [6] | [7] | Aromatase (Homo sapiens) | [8] | [10] | [11] | [12] | [16] | [13] | [14] | [17]

OC[C@H]1O[C@@H](Oc2ccc(O)cc2)[C@H](O)[C@@H](O)[C@@H]1O
inactive: [19] | [2] | [3] | [15] | [4] | [5] | [6] | [7] | Aromatase (Homo sapiens) | [8] | [9] | [10] | [11] | [12] | [16] | [18] | [13] | [14] | [17]

C=CC(=O)NCOCCCC
inactive: [19] | [2] | [3] | [15] | [4] | [5] | [6] | [7] | Aromatase (Homo sapiens) | [8] | [9] | [10] | [11] | [16] | [13] | [14] | [17]
